# Source: the supplement of paper PMC11732987, “Enantioselective OTUD7B fragment discovery through chemoproteomics screening and high-throughput optimisation” (Communications Chemistry, 2025)
# A number with no mark means an inactive call.
# Assays:
# Experiment in all cases: log2 ratio of Biotin-Ahx-Ub-VS probe labelling (fragment/DMSO); higher = less target engagement (more negative = stronger competition), active = hit call of the paper (q ≤ 0.05, log2 ratio ≤ -1)
# Conditions in all cases: compound concentration: 200 uM; treatment time: 3 h
# [1] = target: T1, OTUD6B (UniProt Q8N6M0)
# T1 sequence (whole entry): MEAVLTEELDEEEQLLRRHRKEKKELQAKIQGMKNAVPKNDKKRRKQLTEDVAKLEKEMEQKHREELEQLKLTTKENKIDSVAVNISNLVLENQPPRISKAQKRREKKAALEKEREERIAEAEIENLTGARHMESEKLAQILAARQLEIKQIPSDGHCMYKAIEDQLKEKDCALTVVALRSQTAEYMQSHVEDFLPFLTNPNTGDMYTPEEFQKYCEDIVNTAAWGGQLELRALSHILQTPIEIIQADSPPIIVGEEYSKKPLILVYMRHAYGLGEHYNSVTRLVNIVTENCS
# In short: (§1)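 Fragment (200 µM) or vehicle was incubated for 3 h with triplicate HEK293T lysate samples of 495 µg, which were then treated with Biotin-Ahx-Ub-VS at 0.5 µM final for 1 h. Labelled DUBs were enriched on NeutrAvidin, digested with LysC and trypsin, and analysed by diaPASEF LC-MS/MS. Values are average log2 fragment/vehicle ratios from an unpaired t-test on global-median-normalised Spectronaut label-free quantities, using proteins with ≥2 unique peptides.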
# [2] = target: T2, OTUD7B (UniProt Q6GQQ9)
# T2 sequence (whole entry): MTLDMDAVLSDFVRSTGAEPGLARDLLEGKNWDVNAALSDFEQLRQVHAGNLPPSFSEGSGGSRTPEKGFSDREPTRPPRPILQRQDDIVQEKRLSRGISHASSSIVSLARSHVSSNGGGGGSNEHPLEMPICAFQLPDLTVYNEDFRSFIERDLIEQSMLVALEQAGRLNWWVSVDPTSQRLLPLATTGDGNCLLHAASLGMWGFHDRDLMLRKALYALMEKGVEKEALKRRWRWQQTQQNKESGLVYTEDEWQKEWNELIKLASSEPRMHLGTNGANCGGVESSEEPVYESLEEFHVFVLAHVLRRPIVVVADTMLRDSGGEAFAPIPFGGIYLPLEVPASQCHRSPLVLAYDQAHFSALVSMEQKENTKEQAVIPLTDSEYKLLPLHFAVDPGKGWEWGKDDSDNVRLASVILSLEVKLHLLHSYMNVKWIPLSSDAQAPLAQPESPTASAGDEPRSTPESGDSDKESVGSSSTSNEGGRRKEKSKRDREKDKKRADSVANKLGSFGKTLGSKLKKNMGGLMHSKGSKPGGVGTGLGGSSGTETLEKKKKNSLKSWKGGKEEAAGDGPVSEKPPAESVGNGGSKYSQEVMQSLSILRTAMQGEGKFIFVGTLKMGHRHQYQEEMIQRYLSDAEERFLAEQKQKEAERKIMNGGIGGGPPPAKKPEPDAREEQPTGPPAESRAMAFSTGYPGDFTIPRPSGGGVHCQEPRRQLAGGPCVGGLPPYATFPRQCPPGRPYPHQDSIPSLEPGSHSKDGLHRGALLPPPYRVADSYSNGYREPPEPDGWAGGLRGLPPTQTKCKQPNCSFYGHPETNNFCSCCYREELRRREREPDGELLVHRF
# In short: as §1
# [3] = target: PRPF8 (UniProt Q6P2Q9)
# In short: as §1
# [4] = target: T3, PSMD7 (UniProt P51665)
# T3 sequence (whole entry): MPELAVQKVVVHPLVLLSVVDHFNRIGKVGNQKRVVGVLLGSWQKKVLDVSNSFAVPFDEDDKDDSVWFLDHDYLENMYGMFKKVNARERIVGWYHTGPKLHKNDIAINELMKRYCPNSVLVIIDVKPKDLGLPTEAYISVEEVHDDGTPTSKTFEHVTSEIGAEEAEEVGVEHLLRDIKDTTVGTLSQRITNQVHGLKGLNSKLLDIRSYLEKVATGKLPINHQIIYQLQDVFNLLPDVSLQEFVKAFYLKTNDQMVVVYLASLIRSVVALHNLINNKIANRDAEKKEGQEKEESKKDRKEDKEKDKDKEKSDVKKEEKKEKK
# In short: as §1
# [5] = target: UCHL1 (UniProt P09936)
# Sequence of UCHL1 (P09936 whole entry, looked up): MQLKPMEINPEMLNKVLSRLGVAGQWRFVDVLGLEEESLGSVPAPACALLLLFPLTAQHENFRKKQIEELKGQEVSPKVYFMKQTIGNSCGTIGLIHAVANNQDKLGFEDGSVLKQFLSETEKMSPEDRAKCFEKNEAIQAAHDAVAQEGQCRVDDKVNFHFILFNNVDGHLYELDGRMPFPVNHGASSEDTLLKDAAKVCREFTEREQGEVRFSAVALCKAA
# In short: as §1
# [6] = target: T4, UCHL3 (UniProt P15374)
# T4 sequence (whole entry): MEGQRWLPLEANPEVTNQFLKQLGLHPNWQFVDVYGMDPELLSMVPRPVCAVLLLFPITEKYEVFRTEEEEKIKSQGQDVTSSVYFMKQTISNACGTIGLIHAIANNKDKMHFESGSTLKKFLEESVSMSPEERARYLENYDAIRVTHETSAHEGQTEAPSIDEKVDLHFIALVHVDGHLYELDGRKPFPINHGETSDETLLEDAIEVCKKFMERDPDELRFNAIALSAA
# In short: as §1
# [7] = target: T5, UCHL5 (UniProt Q9Y5K5)
# T5 sequence (whole entry): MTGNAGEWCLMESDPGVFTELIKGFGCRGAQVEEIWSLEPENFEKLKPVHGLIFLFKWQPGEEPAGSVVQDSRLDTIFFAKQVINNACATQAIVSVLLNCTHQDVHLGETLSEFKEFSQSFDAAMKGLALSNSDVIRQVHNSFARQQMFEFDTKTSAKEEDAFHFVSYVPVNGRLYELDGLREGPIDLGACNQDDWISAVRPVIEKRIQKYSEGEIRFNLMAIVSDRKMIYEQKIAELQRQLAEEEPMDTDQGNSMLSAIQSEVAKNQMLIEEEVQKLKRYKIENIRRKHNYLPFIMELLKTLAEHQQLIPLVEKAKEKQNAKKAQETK
# In short: as §1
# [8] = target: USP10 (UniProt Q14694)
# Sequence of USP10 (Q14694 whole entry): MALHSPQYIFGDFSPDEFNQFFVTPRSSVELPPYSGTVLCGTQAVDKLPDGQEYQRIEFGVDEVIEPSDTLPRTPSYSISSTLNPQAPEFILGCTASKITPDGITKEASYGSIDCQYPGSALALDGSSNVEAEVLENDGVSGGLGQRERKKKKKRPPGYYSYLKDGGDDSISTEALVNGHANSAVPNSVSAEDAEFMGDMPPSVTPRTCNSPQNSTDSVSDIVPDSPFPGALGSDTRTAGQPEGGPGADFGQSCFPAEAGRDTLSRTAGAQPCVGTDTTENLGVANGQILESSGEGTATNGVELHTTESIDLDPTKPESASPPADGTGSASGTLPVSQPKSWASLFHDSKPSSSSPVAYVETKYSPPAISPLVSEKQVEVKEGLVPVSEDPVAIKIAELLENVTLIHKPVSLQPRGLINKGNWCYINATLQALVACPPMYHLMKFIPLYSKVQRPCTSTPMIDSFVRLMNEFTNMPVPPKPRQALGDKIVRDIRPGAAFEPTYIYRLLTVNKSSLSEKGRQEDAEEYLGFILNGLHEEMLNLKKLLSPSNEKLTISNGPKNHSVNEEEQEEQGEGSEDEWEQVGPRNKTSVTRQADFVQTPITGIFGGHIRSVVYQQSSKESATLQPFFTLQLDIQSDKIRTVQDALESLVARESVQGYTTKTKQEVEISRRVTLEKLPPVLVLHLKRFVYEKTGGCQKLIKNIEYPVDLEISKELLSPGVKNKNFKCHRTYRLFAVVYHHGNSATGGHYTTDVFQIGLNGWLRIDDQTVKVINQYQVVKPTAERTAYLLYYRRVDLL
# In short: as §1
# [9] = target: T6, USP15 (UniProt Q9Y4E8)
# T6 sequence (whole entry): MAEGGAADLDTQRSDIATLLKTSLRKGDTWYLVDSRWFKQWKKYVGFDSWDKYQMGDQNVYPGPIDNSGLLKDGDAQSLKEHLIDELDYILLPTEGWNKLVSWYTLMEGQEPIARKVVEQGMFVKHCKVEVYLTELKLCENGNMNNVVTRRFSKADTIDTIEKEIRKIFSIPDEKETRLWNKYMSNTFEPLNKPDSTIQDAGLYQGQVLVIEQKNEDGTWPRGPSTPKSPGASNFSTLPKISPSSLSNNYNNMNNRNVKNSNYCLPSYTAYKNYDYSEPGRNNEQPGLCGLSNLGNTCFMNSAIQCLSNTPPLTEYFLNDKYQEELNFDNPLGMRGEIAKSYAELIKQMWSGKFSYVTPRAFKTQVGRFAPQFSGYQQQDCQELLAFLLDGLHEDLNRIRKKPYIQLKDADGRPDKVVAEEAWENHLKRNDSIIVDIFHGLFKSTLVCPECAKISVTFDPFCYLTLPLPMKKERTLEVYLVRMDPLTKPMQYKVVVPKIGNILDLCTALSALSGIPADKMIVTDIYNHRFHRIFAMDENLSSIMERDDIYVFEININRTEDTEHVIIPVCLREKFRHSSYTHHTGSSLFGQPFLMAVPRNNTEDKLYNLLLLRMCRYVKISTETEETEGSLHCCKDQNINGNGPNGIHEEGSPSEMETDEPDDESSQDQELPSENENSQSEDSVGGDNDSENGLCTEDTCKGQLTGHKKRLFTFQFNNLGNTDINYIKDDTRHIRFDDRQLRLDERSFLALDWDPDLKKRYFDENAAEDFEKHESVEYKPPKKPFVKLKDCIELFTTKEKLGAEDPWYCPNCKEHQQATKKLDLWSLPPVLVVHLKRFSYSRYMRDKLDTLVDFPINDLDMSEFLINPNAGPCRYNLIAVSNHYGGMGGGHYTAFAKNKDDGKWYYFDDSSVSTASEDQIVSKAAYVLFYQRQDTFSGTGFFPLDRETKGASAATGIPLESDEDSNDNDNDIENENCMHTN
# In short: as §1
# [10] = target: USP16 (UniProt Q9Y5T5)
# Sequence of USP16 (Q9Y5T5 whole entry, looked up): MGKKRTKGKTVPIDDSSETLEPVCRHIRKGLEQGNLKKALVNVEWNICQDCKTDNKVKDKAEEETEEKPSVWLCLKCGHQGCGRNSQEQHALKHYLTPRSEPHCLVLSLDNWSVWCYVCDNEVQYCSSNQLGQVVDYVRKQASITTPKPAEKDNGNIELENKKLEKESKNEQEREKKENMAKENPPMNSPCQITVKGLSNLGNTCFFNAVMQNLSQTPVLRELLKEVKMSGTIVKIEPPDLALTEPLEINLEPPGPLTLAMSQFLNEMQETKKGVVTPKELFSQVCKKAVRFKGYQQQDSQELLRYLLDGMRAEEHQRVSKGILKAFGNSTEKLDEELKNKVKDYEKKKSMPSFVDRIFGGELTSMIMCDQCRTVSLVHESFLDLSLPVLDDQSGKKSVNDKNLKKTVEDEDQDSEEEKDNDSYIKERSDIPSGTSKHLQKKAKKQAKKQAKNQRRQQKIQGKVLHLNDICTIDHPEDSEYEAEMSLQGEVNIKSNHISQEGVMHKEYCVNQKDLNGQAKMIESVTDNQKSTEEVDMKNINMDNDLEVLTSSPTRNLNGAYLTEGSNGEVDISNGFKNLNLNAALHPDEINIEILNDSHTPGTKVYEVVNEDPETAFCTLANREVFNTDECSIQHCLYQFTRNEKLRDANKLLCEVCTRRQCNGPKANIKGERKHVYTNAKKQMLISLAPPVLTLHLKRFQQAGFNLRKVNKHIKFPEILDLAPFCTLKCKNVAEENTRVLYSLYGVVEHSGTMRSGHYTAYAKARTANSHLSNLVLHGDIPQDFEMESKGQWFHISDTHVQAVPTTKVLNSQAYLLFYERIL
# In short: as §1
smiles,measurement,setting,value
Cc1ccc(N2CCC(NC(=O)CCl)C2=O)cc1 (stereo not given),log2 ratio of Biotin-Ahx-Ub-VS probe labelling,[1],0.0252
same,log2 ratio of Biotin-Ahx-Ub-VS probe labelling,[2],-0.741
same,log2 ratio of Biotin-Ahx-Ub-VS probe labelling,[3],-0.0776
same,log2 ratio of Biotin-Ahx-Ub-VS probe labelling,[4],0.0257
same,log2 ratio of Biotin-Ahx-Ub-VS probe labelling,[5],-1.67 (active)
same,log2 ratio of Biotin-Ahx-Ub-VS probe labelling,[6],0.299
same,log2 ratio of Biotin-Ahx-Ub-VS probe labelling,[7],-0.0673
same,log2 ratio of Biotin-Ahx-Ub-VS probe labelling,[8],-0.174
same,log2 ratio of Biotin-Ahx-Ub-VS probe labelling,[9],0.106
same,log2 ratio of Biotin-Ahx-Ub-VS probe labelling,[10],-0.702
